Results as given in PubChem BioAssay AID1259421 (Broad Institute, 2018).
“And” between values parts separate entries of the source, which are not always exact repeats. Equal entries are not always repeated. Hit rate of the full screen: of about 6,400 compounds, about 610 (9.5%) were called active. The sample holds actives, similar compounds and a random draw of the others, so the mix is not that of the screen. Rule as the data show it: active = activity change below about -70%; inconclusive = no clear call, values can overlap the other calls; inactive = above that. Some structures have more than one record in an assay (separate samples or runs), and their calls can disagree.

Test: Toxoplasma gondii ME49Luc growth in HeLa cells, luciferase, no IFN-y, primary screen (AID 1259421)
Settings: T. gondii ME49Luc in HeLa, 72 h, stronger effect = lower value, concentration not given here

SMILES | activity change, negative = inhibition
Cc1cc(-c2ccc(N=Nc3ccc4c(S(=O)(=O)O)cc(S(=O)(=O)O)c(N)c4c3O)c(C)c2)ccc1N=Nc1ccc2c(S(=O)(=O)O)cc(S(=O)(=O)O)c(N)c2c1O | -45.6% (inactive)
CC(C)Oc1ccc(-c2cnc3c(-c4ccnc5ccccc45)cnn3c2)cc1 | -49.1% (inactive)
CCNC(=O)/C=C/c1cccc(Br)c1 | 53.2% (inactive)
OCC1OC(O)C(F)C(O)C1O (stereo not drawn) | 8.12% (inactive)
CC(C)c1cc(/C=C(\C#N)C(=O)NCCCc2ccccc2)cc(C(C)C)c1O | -46.1% (inactive)
O=S(=O)(O)C(F)(F)F.O=S(=O)(O)C(F)(F)F.O=S(=O)(O)C(F)(F)F.[Bi] | 11% (inactive)
Cc1ccc(NC(=O)c2cccc(C(C)(C)C#N)c2)cc1Nc1ccc2ncn(C)c(=O)c2c1 | -3.87% (inactive)
COc1cc([C@@H]2c3cc4c(cc3C(O[C@@H]3O[C@@H]5CO[C@@H](c6cccs6)OC5[C@H](O)[C@H]3O)C3COC(=O)[C@@H]32)OCO4)cc(OC)c1O (stereo partly drawn) | -79.4% (active)
Cc1cn([C@H]2C[C@H](N=[N+]=[N-])[C@@H](CO)O2)c(=O)[nH]c1=O | -81.6% (active)
COc1cc(CCc2cc(NC(=O)c3ccc(N4C[C@@H](C)N[C@@H](C)C4)cc3)n[nH]2)cc(OC)c1 | -81.1% (active)
COC(=O)Nc1nc2ccc(S(=O)c3ccccc3)cc2[nH]1 (stereo not drawn) | 1.33% (inactive) and 7.44% (inactive) and -54.7% (inactive)
COc1cc([C@@H]2[C@H]3CO[C@@]4(O)C(=O)[C@@H]2C=C([C@H]2Oc5cc(O)cc(O)c5C(=O)[C@@H]2O)[C@@H]34)ccc1O | -0.383% (inactive)
C[C@]12CCc3occc3C1CC[C@@]13C[C@@H](CCC12)[C@@](O)(CO)C3 (stereo partly drawn) | -13.6% (inactive)
Cc1ccccc1C(=O)Nc1ccc(C(=O)N2CCCC(O)c3cc(Cl)ccc32)c(C)c1 (stereo not drawn) | 7.82% (inactive)
C=C[C@@]1(C)CC(=O)[C@@]2(O)[C@](C)(O1)[C@@H](O)[C@@H](O)C1C(C)(C)CC[C@H](O)[C@@]12C (stereo partly drawn) | 11.2% (inactive)
Clc1ccc(CCC(Cn2ccnc2)Sc2c(Cl)cccc2Cl)cc1 (stereo not drawn) | -83.9% (active) and -87.7% (active)
CCC[C@H](Nc1nc(-c2ccc(NC(=O)NCC)c(OC)c2)ncc1C)c1cccnc1 | -75.6% (active)
COc1ccccc1OC(=O)CNC(=O)Cc1ccc(C(=O)c2ccc(C)cc2)n1C | 15.7% (inactive)
CCC[C@H](NC(=O)/C(C#N)=C/c1cccc(Br)n1)c1ccccc1 | -77% (active)
COC(=O)c1ccc2c(C(=Nc3ccc(N(C)C(=O)CN4CCN(C)CC4)cc3)c3ccccc3)c(O)[nH]c2c1 | -75.7% (active)
OC1C(O)C(O)C(O)C(O)C1O (stereo not drawn) | 18.3% (inactive)
O=C(O)C1[O][Sb]2([O][Sb]34[O]C(C(=O)O)C([O]3)C(C(O)CO)[O]4)[O]C(C(O)CO)C1[O]2 (stereo not drawn) | -75.8% (active)
CCOC(=O)/C(=N/O)c1csc(N)n1 | 7.65% (inactive)
CON(C)C(=O)N1N=C(c2cc(F)ccc2F)S[C@@]1(CCCN)c1ccccc1 | -53.7% (inactive)

SMILES | activity change, negative = inhibition
COc1ccccc1C1(O)CCN(CCCn2c3ccccc3c3ccccc32)CC1 | -73.1% (active) and -52.5% (inactive)
COc1c(O)cc2oc3cc(O)c(CC=C(C)C)c(O)c3c(=O)c2c1CC=C(C)C | -80.8% (active)
C[N+](C)(C)CCOP(=O)(O)OC[C@H](O)CO | 7.52% (inactive)
COC(=O)C1=C(C)NC(C)=C(C(=O)OCCN(C)Cc2ccccc2)C1c1cccc([N+](=O)[O-])c1 (stereo not drawn) | 31.7% (inactive) and 1.2% (inactive)
O=C(Cc1ccccc1)NO | -1.4% (inactive)
NC(=O)NCCCC(N)C(=O)O (stereo not drawn) | 15% (inactive)
N[C@H](Cc1cnc[nH]1)C(=O)O | 2.37% (inactive)
CN1CCN(c2ccc3nc(-c4ccc5nc(-c6ccc(O)cc6)[nH]c5c4)[nH]c3c2)CC1 | -23.1% (inactive)
CC1=C(CC(=O)O)c2cc(F)ccc2/C1=C\c1ccc(S(C)=O)cc1 (stereo not drawn) | 13.1% (inactive) and -5% (inactive)
COc1nccc(-c2c(-c3ccc(F)cc3)ncn2C2CCNCC2)n1 | -64.9% (inactive)
O=C(N[C@@H](CO)[C@H](O)c1ccc([N+](=O)[O-])cc1)C(Cl)Cl | 5.04% (inactive)
C/C(=C(/CCOC(=O)C(C)C)SS/C(CCOC(=O)C(C)C)=C(\C)N(C=O)Cc1cnc(C)nc1N)N(C=O)Cc1cnc(C)nc1N | -5.95% (inactive)
CCCCCCCC/C=C\CCCCCCCC(=O)N[C@@H](CO)Cc1ccc(O)cc1 | 4.92% (inactive)
CC1CC2C3CC(F)C4=CC(=O)C=CC4(C)C3(F)C(O)CC2(C)C1(CC(=O)CO)C(=O)SCF (stereo not drawn) | -4.39% (inactive)
Cc1nccc2[nH]c(=O)ccc12 | 4.39% (inactive)
CC(=O)NS(=O)(=O)c1ccc(NC(=O)c2ccccc2C(=O)O)cc1 | 1.07% (inactive)
CS(=O)(=O)c1cccc(CNc2nc(Nc3ccc4c(c3)CCC(=O)N4)ncc2C(F)(F)F)c1 | -29.4% (inactive)
COc1ccc(-c2cc(=O)c3c(O)cc(O[C@@H]4O[C@@H](CO[C@@H]5O[C@H](C)[C@@H](O)[C@H](O)[C@H]5O)[C@H](O)[C@@H](O)[C@H]4O)cc3o2)cc1O | 6.66% (inactive)
Cc1ccc(NC(=O)c2ccc(CN3CCN(C)CC3)cc2)cc1Nc1nc(-c2cccnc2)cs1 | 47.7% (inactive)
O=C(Nc1ccccc1)c1cc([N+](=O)[O-])ccc1Cl | 14.5% (inactive) and 9.52% (inactive)
CCC(CC)CC1(C(=O)Nc2ccccc2SC(=O)C(C)C)CCCCC1 | -68.8% (inactive)
CC(=O)OCC(=O)[C@@]1(O)[C@H](C)CC2C3CCC4=CC(=O)C=C[C@]4(C)[C@@]3(F)[C@@H](O)C[C@@]21C (stereo partly drawn) | -8.27% (inactive)
CNC(=O)c1cccc(NCC(=O)NCCc2ccc(OC)c(OC)c2)c1 | 16.5% (inactive)
NC(=O)/N=N/C(N)=O | 7.42% (inactive)
